Experimental data reported in ChEMBL document CHEMBL4513216, “Probing the Open Global Health Chemical Diversity Library for Multistage-Active Starting Points for Next-Generation Antimalarials” (ACS Infect Dis, 2020).
Hit rate of the full screen: of about 68,000 compounds, about 2,700 (4%) showed an effect of 50% or more. The list comes from a sample in which strong results are over-represented; it also holds similar structures and randomly drawn compounds.

Test system: Plasmodium berghei
Assay: Screen against P. berghei liver stage (PbLuc), transformed with Luciferase, at 2uM
Type: functional, HepG2
Details: tested at 2 uM

SMILES | INHIBITION
COCCC(=O)N1CCCC(CCC(=O)Nc2ccc(Cl)cc2)C1 (stereo unspecified) | -0.62%
O=C(NCCCO)c1cc(-c2ccc3c(c2)CCO3)n[nH]1 | -56.16%
CNC(=O)C1CCN(C(=O)CCn2cccn2)CC1 | -84.03%
COC(=O)c1ccc(Cl)c(NS(=O)(=O)c2cn(C)cn2)c1 | -9.88%
COC1CCN(C(=O)CC(C)(C)C)CC(=O)N(C)c2ccccc21 (stereo unspecified) | 51.71%
CS(=O)(=O)c1cn[nH]c1C1CCCN1C(=O)c1cccnc1 (stereo unspecified) | 10.3%
O=C(NCCOc1ccc(Cl)cn1)Nc1nccs1 | 50.61%
CCN1CCN(c2ccccc2NC(=O)N(C)C2CCSC2)CC1 (stereo unspecified) | 25.08%
c1cncc(-c2ccnn2CN2CCOCC2)c1 | -31.15%
Cc1cc(CS(=O)(=O)c2ccccc2)no1 | 58.69%
Cn1nccc1CCC(=O)N1CCCC(Cc2cccnc2)C1 (stereo unspecified) | -24.85%
C1CC(N2C[C@@H]3COC[C@]3(COCC3CCOCC3)C2)C1 | 22.96%
CCCc1n[nH]c(C2CN(Cc3nnc(C4CC4)n3C)CCO2)n1 (stereo unspecified) | 30.05%
CC(=O)N1CCCN(CCn2nc3ccccn3c2=O)CC1 | 52.66%
Cn1cc(C2CCCN2Cc2csc(C(C)(C)C)n2)cn1 (stereo unspecified) | -10.66%
CC(=O)N(Cc1ncc(C)o1)C1CCN(Cc2noc(C)n2)C1 (stereo unspecified) | 71.13%
Cc1ccccc1C(=O)N1CCC2(CCC(C(=O)NCC3CC3)O2)CC1 (stereo unspecified) | -28.91%
Cc1ccccc1-c1cc(NC(=O)NC2CC2)n(CCO)n1 | 57.75%
Cc1cc(CN(C)C(=O)C(c2cccnc2)N2CCOCC2)n[nH]1 (stereo unspecified) | 39.92%
COc1ccc(CN2CCN(CC3CC3)[C@@H]3CS(=O)(=O)C[C@@H]32)cc1O | 7.93%
N#Cc1cccc(N2CC3(CCN(C(=O)c4ccncc4)C3)CC2=O)c1 (stereo unspecified) | 53.77%
Cc1nc(CN2CCCC(N(C)Cc3nc(CC(C)C)no3)C2)no1 (stereo unspecified) | 23.86%

SMILES | INHIBITION
Cc1nc(CN2C(=O)CC[C@@H]3[C@H]2CCN3C2CCOCC2)cs1 | -6.68%
CCCN1C[C@@H]2CC[C@H]1CN(Cc1cccc(O)c1)C2 | -1.63%
COCCN1CCC2(CC1)CC(N1CCOCC1)c1cc(C)ccc12 (stereo unspecified) | -6.8%
COc1ccc2cc(C(=O)N3CCCCC3Cn3cccn3)[nH]c2c1 (stereo unspecified) | -28.85%
O=C(NCCn1nc2ccccn2c1=O)c1cc(C2CC2)[nH]n1 | 25.03%
CN(CCc1ccccc1)Cc1cc(C(=O)N2CCSCC2)no1 | 72.05%
Cc1nn(C)c(Cl)c1C(=O)NCC1(C(N)=O)CCOCC1 | 32.02%
COC(=O)CC1CSCCN1C(=O)CCc1c(C)nn(C)c1C (stereo unspecified) | 26.7%
Cc1nc(C(=O)N2CCCCC2c2ccc(CN(C)C)cc2)c(C)o1 (stereo unspecified) | 46.21%
CCCC(C)NC(=O)c1ccc(-c2ccco2)[nH]c1=O (stereo unspecified) | -1.87%
Cc1ccc(NC2CCN(C(=O)CCc3nccs3)CC2)nn1 | 3.06%
CCN(C(=O)CN1CCC(c2n[nH]c(C3CC3)n2)CC1)C1CC1 | 38.67%
Cc1cc(C[C@@H]2COC[C@H]2NCc2ccc(Cl)c(Cl)c2)on1 | -44.61%
Cc1ccc(-c2noc(CN3CCC(N4CCNC4=O)CC3)n2)cc1 | 9.17%
Cc1cc(F)ccc1N1CCC(N2C[C@@H](CN(C)C)[C@@H](CO)C2)CC1 | 35.54%
O=C(Cc1csc(-c2ccoc2)n1)NCCCN1CCCCC1 | 6.85%
CCC(=O)N1CCN(C(=O)CCn2cccn2)CC1 | -27.69%
CCCN(Cc1nccn1C)C(=O)C(CC)Nc1cccc(OC)c1 (stereo unspecified) | 16.82%
Cc1cc(C[C@@H]2COC[C@@H]2NC(=O)CCN2Cc3ccccc3C2)on1 | 14.1%
Cc1n[nH]c(C)c1CCCN(C)Cc1c[nH]nc1-c1ccc(F)cc1 | -87.47%
Cn1cc(N2CCN(c3ccc(C#N)cc3Br)CC2=O)cn1 | 42.2%
CS(=O)(=O)CCN(CC1CCCO1)C1CCCC1 (stereo unspecified) | 56.53%

SMILES | INHIBITION
Cc1nc(Nc2nccs2)cc(C2CCCN2)n1 (stereo unspecified) | -26.8%
CC(NC(=O)C1CCN(S(N)(=O)=O)CC1)c1cccc(OC(F)F)c1 (stereo unspecified) | 1.42%
CCn1cnnc1CNC(=O)N(C)Cc1c(F)cccc1Cl | -17.88%
Cc1cnn(CC2CCCN2C(=O)c2cc3ccccc3[nH]2)c1 (stereo unspecified) | -20.11%
COc1ccc(CCN2CCCC(CN(C)Cc3[nH]cnc3C)C2)cc1 (stereo unspecified) | 52.31%
CC1c2ncc(Cn3cccn3)n2CCN1Cc1ccc(F)cc1 (stereo unspecified) | 17.24%
CN(Cc1c(F)cccc1Cl)C(=O)c1cnn(CCN2CCOCC2)c1 | -9.03%
CC1Cc2cc(-c3cncn3CC(=O)NC(C)(C)C)ccc2N1C (stereo unspecified) | 37.4%
CCn1cc(CN2CCCN(C(=O)C3(C)CCOCC3)CC2)cn1 | -1.55%
CCOCCC(=O)N1CCc2cccc(S(=O)(=O)N3CCOCC3)c2C1 | 23.82%
CC(=O)N1CCc2c(nc(N(C)C)nc2N(C)CC2CCCO2)C1 (stereo unspecified) | -34.04%
CC(O)CNc1ccc(C#N)cc1C(F)(F)F (stereo unspecified) | 25.48%
CN(Cc1cnc(N)nc1)C(=O)C1CC(=O)N(Cc2ccncc2)C1 (stereo unspecified) | 59.8%
NC(=O)CC1CCN(C(=O)c2cnc(-c3ccccc3F)s2)CC1 | 20.76%
COc1ccc(Br)cc1NCC(=O)NC(C)(C#N)C1CC1 (stereo unspecified) | -0.46%
OC(CN1CC(n2cccn2)C1)c1ccc2c(c1)OCCO2 (stereo unspecified) | -28.22%
Cc1ccc(CN2CCn3c(CN(C)C(C)C)cnc3C2)s1 | 18.2%
CCCn1nc2c(cc1=O)CN(Cc1nc(C)c(C)o1)CC2 | 44.43%
CN(C)c1nccc(C2CN(c3cnccn3)CCO2)n1 (stereo unspecified) | 57.47%
Fc1cnc(N2CC3(CCN(Cc4ccsc4)C3)C2)nc1 | 34.48%
O=C(c1ccc2c(c1)CCC2)N1CCCCC1C1OCCO1 (stereo unspecified) | -44.52%
O=C(C1CC1)N1CCC2(CC1)OCCO2 | 56.99%

SMILES | INHIBITION
CCc1nnc2n1CCN(CC(=O)Nc1cc(C)on1)C2 | 13.91%
Cc1ccnc(N2CCC(OCCN3CCCCC3)C2)n1 (stereo unspecified) | 12.29%
O=C(c1ncccn1)N1CCC2(CC1)COC(COc1ccccn1)C2 (stereo unspecified) | 17.35%
COCC1CN(Cc2cccnc2)Cc2nnn(CC3CC3)c21 (stereo unspecified) | -94.44%
Nc1ncc(C(=O)N2CCCC(N)CC2)c(-c2ccccc2)n1 (stereo unspecified) | 50.91%
CCNC(=O)c1cn(C(C)(C)C)c2ncccc12 | 40.4%
CCc1nc(C2CCCN2C(=O)CCCn2cncn2)no1 (stereo unspecified) | 37.31%
CN1CCc2c(C#N)c(NCc3cccnc3)n3cnnc3c2C1 | -48.47%
CC(=O)N(Cc1noc(C)n1)C1CCN(Cc2ccccc2C#N)C1 (stereo unspecified) | -21.31%
CCN(C(=O)c1cccc2c1OCO2)c1ccccc1 | -0.15%
Cc1noc(C(C)N(C)CC(=O)NCCc2ccc(Cl)cc2)n1 (stereo unspecified) | 11.8%
Cc1cccn2cc(CC(=O)N3CCCC(n4cncn4)C3)nc12 (stereo unspecified) | -45.23%
Cc1cn(CC(=O)Nc2cc(C(C)C)nn2C)cn1 | 5.93%
CCc1nc2n(n1)CC(Nc1ccnc(-c3ccccc3)n1)CC2 (stereo unspecified) | -1.33%
Cc1ccc(C)c(OCc2cc(C(=O)N(C)Cc3nonc3C)no2)c1 | 50.86%
CCCN(CCO)C(=O)C1CCC(=O)N(Cc2ccc(Cl)cc2)C1 (stereo unspecified) | -49.57%
CCCN(C)c1ccc(C(=O)Nc2c(C)nn(C(C)C)c2C)cc1 | -17.64%
CCOc1cc(C(=O)N2CCCC(c3noc(C(C)C)n3)C2)ccn1 (stereo unspecified) | 64.16%
CCOC(=O)CSc1ccc(-c2nc(C)no2)cn1 | 70.75%
CC(=O)N1CCC(Cc2cncc(-c3c(C)n[nH]c3C)n2)C1 (stereo unspecified) | 23.22%
Cn1cc(CN2CCCC(CCc3ccc(F)cc3)C2)cn1 (stereo unspecified) | 2.3%
Cc1cnn(CC2CCCN2C(=O)c2ccc3[nH]nnc3c2)c1 (stereo unspecified) | 53.72%

SMILES | INHIBITION
COCCCNC(=O)NCc1nc(C)c(C)o1 | -62.18%
Cc1ncsc1C(=O)N(C)Cc1ccncc1 | -25.22%
Cc1cc(C)cc(N2CC(c3nnc(N)s3)CC2=O)c1 (stereo unspecified) | 35.41%
COc1ccc2nnc(CCC(=O)Nc3nc4c(s3)CCC4)n2n1 | 58.29%
CC(C)OCCCN1CCCC(c2nc3ccccc3n2C(C)C)C1 (stereo unspecified) | -25.8%
COc1ccc(CNCCn2c(C)nc3ccccc32)cc1O | -92.51%
CS(=O)(=O)c1cnc(N2CCCC2)nc1C1CCN(C(=O)C2CC2)CC1 | -44.33%
COCC(=O)N1CC(C(=O)NCC2CC2)C2(CCOCC2)C1 (stereo unspecified) | -13.16%
Cc1occc1C(=O)N1CCC2(CCC(C(=O)NCC3CC3)O2)CC1 (stereo unspecified) | 51.19%
O=C(NC1CC1)c1nc(Cn2c(C(F)F)nc3ccccc32)no1 | 29.87%
CC(C)C(=O)NC1COC2(CCN(C(=O)c3ccc[nH]3)CC2)C1 (stereo unspecified) | 25.46%
CN(C)CCOC1CC2(CCN(c3cnccn3)CC2)c2ccccc21 (stereo unspecified) | 20.21%
O=c1c2cn[nH]c2nc(SCCN2CCCC2)n1-c1ccccc1 | -15.12%
CC(C)(C)Oc1ccc(NCC(=O)NCc2ccco2)cc1 | -62.92%
CCc1nc(C2CCCN2C(=O)CCc2c(C)noc2Cl)no1 (stereo unspecified) | 51.94%
CN(c1ccc(C(=O)NCCN2CCOCC2)c(Cl)c1)S(C)(=O)=O | 2.31%
Cc1ccc(CCNC(=O)Cn2nc(C)n(Cc3ccccc3)c2=O)s1 | -8.8%
CN(Cc1ccncc1)CC(c1cccs1)N1CCOCC1 (stereo unspecified) | -10.66%
